The results in this text go back to PubChem BioAssay (NCI).

Among the test systems are HCT-15 colon; HT29 colon; SNB-75 CNS; SNB-19 CNS; U251 CNS; SK-MEL-5 melanoma; UACC-62 melanoma; LOX IMVI melanoma; SK-MEL-28 melanoma; PC-3 prostate.
Holding throughout (test): NCI-60 one-dose screen, 48 h (100 = growth as untreated, 0 = no growth, -100 = all killed)
What all share (conditions): 10 µM unless noted

SMILES strings stand for the structures. About 83,000 compounds went through this panel and 20% of them were active in at least one assay; those are over-represented in the sample as a whole.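 In brief: 96-well plates, 48 h treatment, single concentration, percent growth endpoint.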 Unmarked numbers belong to inactive results. The source made the active and inactive calls. The calls were made as follows: active = growth percent below 10; inactive = the rest.

As for `COC(=O)c1ccc2oc(NC(=O)c3ccc(Nc4ccc([N+](=O)[O-])cc4C)c([N+](=O)[O-])c3)nc2c1`, the growth with HCT-15 colon was 104%; in the experiment on HT29 colon, 96.8%; in the experiment with SNB-75 CNS, 97.5%; with SNB-19 CNS it was 99%; in the experiment with U251 CNS it was 101%; in the experiment with SK-MEL-5 melanoma, 93.6%. The growth in the experiment with UACC-62 melanoma was 100%; with LOX IMVI melanoma, 99.7%; in the experiment with SK-MEL-28 melanoma it was 108%.
Consider `COc1ccc(C2CC(c3ccc(Cl)cc3)=NN2/C=C2\SC(=S)N(NC(=O)Cc3ccccc3Nc3c(Cl)cccc3Cl)C2=O)cc1` (centres undefined), for which the growth was 68.7% in the experiment on HCT-15 colon; 57.7% in the experiment on HT29 colon; 58.4% with SNB-75 CNS; 18.2% with SNB-19 CNS; 54.1% in the experiment on U251 CNS; 81.9% with SK-MEL-5 melanoma. The values for the growth with UACC-62 melanoma, with LOX IMVI melanoma and in the experiment with SK-MEL-28 melanoma were 63.2%, 26.9% and 92.1%, respectively.
Take `COCCNc1ccc2c3c(cccc13)C(=O)N(CCN(C)C)C2=O`: the growth in the experiment on HCT-15 colon is 20%; with HT29 colon, 10.4%; in the experiment on SNB-75 CNS, 47.7%; in the experiment with SNB-19 CNS, 22.4%; with U251 CNS, 28.1%; in the experiment on SK-MEL-5 melanoma, -33.5% (active). Further, the growth is 3.48% (active) in the experiment with UACC-62 melanoma, 2.86% (active) in the experiment on LOX IMVI melanoma and 37.5% in the experiment on SK-MEL-28 melanoma.
As to `CC(=O)c1nc2ccccc2n1CC(=O)c1cccc(Cl)c1`, the growth in the experiment on HCT-15 colon was 27.3%; in the experiment with HT29 colon it was 94%; with SNB-75 CNS, 21%; in the experiment with SNB-19 CNS, 24.1%; in the experiment on U251 CNS it was 14.3%; with SK-MEL-5 melanoma, -13.2% (active). The growth in the experiment with UACC-62 melanoma is 31.5%; in the experiment on SK-MEL-28 melanoma, 67.7%.
As to `O=C(O)c1ccc(NC(=O)c2ccc(-c3cccc([N+](=O)[O-])c3)o2)cc1`, the growth was 99.2% with HCT-15 colon; 104% in the experiment with HT29 colon; 88% in the experiment on SNB-75 CNS; 92% in the experiment on SNB-19 CNS; 96.8% in the experiment with U251 CNS; 101% in the experiment on SK-MEL-5 melanoma. Moreover, the growth in the experiment on UACC-62 melanoma is 98.4%; in the experiment on LOX IMVI melanoma, 95.3%; with SK-MEL-28 melanoma, 107%.
For the molecule `CCCc1cc(=O)n2c(C(=O)Nc3cccc(C(=O)OCC)c3)c(C(=O)Nc3ccc(F)cc3)sc2n1`, the growth is 66.4% [30 µM] with HCT-15 colon; 67.5% [30 µM] in the experiment on HT29 colon; 25.6% [30 µM] with SNB-75 CNS; 43.8% [30 µM] in the experiment with SNB-19 CNS; 13.2% [30 µM] in the experiment with U251 CNS; 66.6% [30 µM] in the experiment on SK-MEL-5 melanoma. Besides, the growth with UACC-62 melanoma was 104% [30 µM]; in the experiment on SK-MEL-28 melanoma it was 88.3% [30 µM].
For `COc1ccc(/C=C(\C#N)C(=O)Nc2cccc(Nc3nc(SC)nc(-c4cccc([N+](=O)[O-])c4)c3C#N)c2)cc1OC`, the growth in the experiment on HCT-15 colon is 95.3%; in the experiment with HT29 colon, 113%; in the experiment with SNB-75 CNS it was 92%; in the experiment on SNB-19 CNS, 104%; with PC-3 prostate, 94.8%; in the experiment on SK-MEL-5 melanoma, 94.8%. Besides, the growth was 97% in the experiment with UACC-62 melanoma, 97.6% in the experiment on LOX IMVI melanoma and 105% with SK-MEL-28 melanoma.
With `O=C(/C=C/c1ccccc1)c1ccc(O)c(CN2CCN(c3cc4c(cc3F)c(=O)c(C(=O)O)cn4C3CC3)CC2)c1`, the growth with HCT-15 colon was 16.9%; in the experiment with HT29 colon, 5.56% (active); in the experiment with SNB-75 CNS, -2.4% (active); in the experiment on SNB-19 CNS, 29.8%; in the experiment with PC-3 prostate, 18.3%; with SK-MEL-5 melanoma, -42.1% (active). Also, the growth with UACC-62 melanoma was 21.3%; in the experiment with LOX IMVI melanoma, 6.26% (active); in the experiment on SK-MEL-28 melanoma it was 46.5%.
Turning to `COc1ccc(-c2cc(C(=O)N=Nc3c(O)[nH]c4ccc(Br)cc34)no2)cc1`, the growth is 100% in the experiment on HCT-15 colon; 100% in the experiment on HT29 colon; 66.1% in the experiment with SNB-75 CNS; 92% with SNB-19 CNS; 95.8% with PC-3 prostate; 97.4% in the experiment on SK-MEL-5 melanoma. Further, the growth is 101% in the experiment with UACC-62 melanoma, 96% in the experiment on LOX IMVI melanoma and 113% with SK-MEL-28 melanoma.
As to `COc1ccc(/C=C/C(=O)c2ccc(O)c(CN3CCN(c4cc5c(cc4F)c(=O)c(C(=O)O)cn5C4CC4)CC3)c2)cc1`, the growth with HCT-15 colon was 19.1%; with HT29 colon, 11.1%; in the experiment with SNB-75 CNS, -5.37% (active); with SNB-19 CNS it was 24%; in the experiment with PC-3 prostate it was 18.1%; in the experiment on SK-MEL-5 melanoma it was -23% (active). Further, the growth is 27.2% in the experiment on UACC-62 melanoma, 12.8% with LOX IMVI melanoma and 57.9% in the experiment with SK-MEL-28 melanoma.
For the molecule `CSc1nc(Nc2cccc(NC(=O)CCl)c2)c(C#N)c(-c2cccc([N+](=O)[O-])c2)n1`, the growth in the experiment with HCT-15 colon was 17.5%; with HT29 colon, 17.7%; in the experiment with SNB-75 CNS, 30.5%; in the experiment on SNB-19 CNS, 83.5%; in the experiment with PC-3 prostate, 30.5%; with SK-MEL-5 melanoma it was 34.3%. The growth is 41% with UACC-62 melanoma, -69.2% (active) with LOX IMVI melanoma and 102% in the experiment with SK-MEL-28 melanoma.
As for `O=C1NC(=S)N[C@H]1CC(=O)n1cnc2ccccc21`, the growth with HCT-15 colon was 99.1%; in the experiment with HT29 colon, 111%; in the experiment on SNB-75 CNS it was 69.7%; in the experiment with SNB-19 CNS, 102%; in the experiment on PC-3 prostate, 101%; in the experiment with SK-MEL-5 melanoma, 99.1%. Also, the values for the growth in the experiment with UACC-62 melanoma, with LOX IMVI melanoma and in the experiment with SK-MEL-28 melanoma were 93.4%, 88.5% and 111%, respectively.
On to `COc1ccc(Nc2nc(SC)nc(-c3cccc([N+](=O)[O-])c3)c2C#N)cc1`, for which the growth is 78.6% with HCT-15 colon; 70.3% in the experiment with HT29 colon; 10.3% in the experiment with SNB-75 CNS; 79% with SNB-19 CNS; 75.8% in the experiment on PC-3 prostate; 70.9% in the experiment with SK-MEL-5 melanoma. In addition, the growth with UACC-62 melanoma is 69.5%; with LOX IMVI melanoma it was 70.8%; in the experiment with SK-MEL-28 melanoma it was 84.9%.
Turning to `N#Cc1c(-c2ccc(Cl)cc2)nc(N/N=C/c2cccc(Br)c2)nc1N1CCOCC1`, the growth was 8.41% (active) with HCT-15 colon; 29% with HT29 colon; 76.8% in the experiment with SNB-75 CNS; 107% with SNB-19 CNS; 61.2% in the experiment with PC-3 prostate; 85.6% in the experiment on SK-MEL-5 melanoma. The results for the growth in the experiment on UACC-62 melanoma, in the experiment on LOX IMVI melanoma and with SK-MEL-28 melanoma were 92.6%, 79.8% and 99.5%, respectively.
